The values below come from PubChem BioAssay (NCI).

About 83,000 compounds went through this panel and 20% of them were active in at least one assay; those are over-represented in the sample as a whole.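 Interpretation: 100, growth as untreated; towards 0, rising growth inhibition; 0, no net growth; 0 to -100, cell death. Compounds scoring below 10 were considered active.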 The source made the active and inactive calls.

The test relates to OVCAR-4 ovarian. Nature of the test: NCI-60 one-dose screen, 48 h (100 = growth as untreated, 0 = no growth, -100 = all killed). Conditions: 10 µM unless noted. On the procedure: Growth inhibition of the OVCAR-4 human tumor cell line is measured as a screen for anti-cancer activity. Cells are grown in 96 well plates and exposed to the test compound for 48 hours. Compounds are tested at a single concentration, which is 10^-5 M for most compounds. The reported endpoint is percent growth (GI% or GIPRCNT), where numbers from 0 - 100% represent growth inhibition, and numbers from -100% - 0 represent cell death. For example, a value of 40 represents 60% growth inhibition. A value of 0 means no net growth occurred over the course of the experiment. A value of -40 indicates 40% of cells at the beginning of the experiment died by the end of the experiment. A value of -100 means all cells are dead at the end of the experiment.
NCI-60 Human Tumor Cell Lines Screen was performed using the standard one-dose NCI protocol, which is described in more detail at https://dtp.cancer.gov/discovery_development/nci-60/default.htm.
Compounds with GIPRCNT values below 10 were considered active. Activity score was based on GIPRCNT using the following formula: […]
Score is 0 for GIPRCNT values of 100 or above, 50 for GIPRCNT values of 0, and 100 for GIPRCNT values of -100.
Regarding `COc1ccc(OC)c(NC(=O)/C(C#N)=C/c2ccco2)c1`, the growth is 77% (inactive).
For `Nc1nc2c(ncn2[C@@H]2O[C@H](CS)[C@@H](O)[C@H]2O)c(=O)[nH]1`, the growth is 99.1% (inactive).
As to `O=C(c1nc2ccccc2[nH]1)C1[C@@H](c2cccc(O)c2)C2CC3CCCCC3N2[C@@]12C(=O)Nc1cc(Cl)ccc12` (stereo not given in full), the growth was 34.4% (inactive).
As to `O=C(Nc1ccc(N2CCNCC2)cn1)c1[nH]ncc1Nc1ncnc2sccc12`, the growth is 21.3% (inactive).
Consider `COc1ccc(/C=C/C(=O)c2c(C)nc3ccccc3c2/C=C/c2ccccc2)c(OC)c1`, for which the growth is 66.5% (inactive).
For the molecule `O=C1c2cc(I)ccc2Oc2cc([N+](=O)[O-])ccc2N1c1ccc(Cl)cc1F`, the growth is 79.4% (inactive).
For `O=C(Nc1ccc(I)cc1F)c1cc(Cl)ccc1O`, the growth was 15% (inactive).
In the case of `COC(=O)[C@H]1CCCN1C(=O)[C@H]1CCCN1C(=O)[C@H](Cc1c[nH]c2ccccc12)NC(=S)Nc1cc(C(F)(F)F)cc(C(F)(F)F)c1`, the growth was 62% (inactive).
As to `COc1ccccc1N1C(=N)S/C(=C\c2ccc(OCc3ccccc3F)cc2)C1=O`, the growth was 87% (inactive).
Turning to `CCCCCCCCCCCCCCn1cc(C2=C(c3coc4ccc(OC)cc34)C(=O)NC2=O)c2ccccc21`, the growth is 102% (inactive).
In the case of `COc1cc(/C=C/C(=O)N2c3ccccc3CC2C)c(OC)c2c1OCO2` (stereo not given), the growth is 96.6% (inactive).
In the case of `NCCNc1nc2ccc(F)cc2c2c(=O)c3cc(F)ccc3sc12`, the growth is 37.2% (inactive).
Regarding `O=C1/C=C/[C@@H](O)[C@@H]2C[C@@H](O)C[C@H]2/C=C/CCCCO1`, the growth is 20.9% (inactive).
On to `O=c1oc2ccc(Cl)cc2c(=O)n1-c1cc(C(F)(F)F)cc(C(F)(F)F)c1`, for which the growth was 18.1% (inactive).
On to `N#CC(C#N)=Cc1c(-c2ccccc2)[nH]c2ccccc12`, for which the growth was 65.7% (inactive).
With `O=C(NCCCN1CCC(N2CCCCC2)CC1)C1=Cc2cc(Br)ccc2OC1`, the growth was 45.5% (inactive).
The result for `COc1cc(NC(=O)CCSc2nc3ccccc3c(=O)n2Cc2ccccc2)cc(OC)c1OC` reads 63.4% (inactive); that for `O=C(Nc1ccc(F)cc1F)c1cc(I)ccc1O`, 20.1% (inactive); that for `O=c1nc2sc3nc4ccccc4cc3cc-2s1`, 115% (inactive).
The result for `COc1ccc(-c2nsc3c2NC(=O)CC3c2ccc3c(c2)OCCO3)cc1` (stereo not given) reads 36.9% (inactive).
For the molecule `O=C(CN1C=NC2C(N3CCOCC3)=NC=NC21)c1cccc2ccccc12` (stereo not given), the growth was 97.1% (inactive).
In the case of `O=c1c2cc(F)ccc2sc2c(NCCCNCCO)nc3ccc(Cl)cc3c12`, the growth was 61% (inactive).
Under `COc1ccc(/C=C2\NC(=O)NC2=O)cc1O` stands 98.8% (inactive).
For `CCCN1C(=O)N(CCC)C2C1NN=c1s/c(=C3\C(=O)N(C(C)C)c4ccccc43)c(=O)n12` (stereo not given), the growth was 42.9% (inactive).
Under `O=C(NC1CCN(Cc2ccccc2)CC1)c1cc(C(=O)NC2CCN(Cc3ccccc3)CC2)cc(C(=O)NC2CCN(Cc3ccccc3)CC2)c1` stands 60.5% (inactive).
In the case of `COc1cc(C#N)cc2[nH]c(=O)oc12`, the growth is 96.9% (inactive).
The result for `CC(=O)Nc1nc2c(s1)CCc1c-2cn(S(=O)(=O)c2ccccc2)c1-c1ccccc1` reads 84.3% (inactive).
The result for `CN(C)c1ccc(N=Cc2ccc(N3CCOCC3)cc2)cc1` reads 19.1% (inactive); that for `Oc1c(C(Nc2ccccn2)c2cccc(Oc3ccccc3)c2)ccc2cccnc12` (stereo not given), -96.7% (active).
On to `COC(=O)c1c2c(c(C)[n+]([O-])c1C)C(=O)C(NCc1ccc(F)c(F)c1)=CC2=O`, for which the growth was -93.4% (active).
For the molecule `O=c1oc2ccc(Cl)cc2c(=O)n1-c1ccc(F)cc1F`, the growth is 18.5% (inactive).
Under `O=C(CCN1C(=O)c2ccccc2C1=O)Nc1ccc(Cl)cc1` stands 91.2% (inactive); under `CC[C@]1(O)C[C@@H]2CN(CCc3c([nH]c4ccccc34)[C@@](C(=O)OC)(c3cc4c(cc3OC)N(C)[C@H]3[C@@](O)(C(=O)OC)[C@H](OC(C)=O)[C@]5(CC)C=CCN6CC[C@]43[C@@H]65)C2)C1`, 33.7% (inactive); under `CNCCNc1nc2ccccc2c2c(=O)c3cc(F)ccc3sc12`, 49.1% (inactive).
Under `O=c1oc2ccc(Cl)cc2c(=O)n1-c1ccc(I)cc1F` stands 16.1% (inactive); under `O=c1oc2ccc(Br)cc2c(=O)n1-c1ccc(Cl)cc1F`, 15.1% (inactive).
Under `O=C1c2ccc3c4c(ccc(c24)C(=O)N1CCCCO)C(=O)N(CCCCO)C3=O` stands 42.4% (inactive); under `COc1cccc(C(=O)NC(c2ccc(C)cc2)c2cc(Cl)c3cccnc3c2O)c1` (stereo not given), 24.9% (inactive).
Take `O=C1/C(=C/c2ccc(O)cc2)COc2ccc(O)cc21`: the growth is 102% (inactive).
For the molecule `COc1cc(/C=C2\CN(S(=O)(=O)c3ccccc3)C/C(=C\c3cc(CN4CCCC4)c(O)c(OC)c3)C2=O)cc(CN2CCCC2)c1O`, the growth is 34.8% (inactive).
